MRP1 act: activates MRP-1; H69AR cells + doxorubicin, viability rescue, CellTiter-Glo; viability increase, % at 10 µM; 140,000 tested, 0.61% active;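 active = viability gain under doxorubicin at or above a set limit, the compound median plus 3 SD, cut at about 4.7% in these data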;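 note: MRP-1 overexpressing cells given doxorubicin 25 µM after compound pretreatment; 18-22 h compound pretreatment then 72 h with doxorubicin before readout; 0% = doxorubicin-only wells and 100% = vehicle-treated cells without doxorubicin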
MRP reversal: MRP-mediated drug resistance reversal; H69AR cells + 2 uM doxorubicin, CellTiter-Glo, 72 h; AID 602; 85,000 tested, 0.04% active; differential viability (reversal), % at 10 µM;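 active = viability drop by adding the cancer drug above about 55%, with treated viability meeting a 40% cutoff, limit read from the data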;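 note: viability without doxorubicin minus viability with 2 µM doxorubicin for each compound; larger differential means the compound sensitizes cells more to doxorubicin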
Phagocyt inh: inhibitors of macrophage phagocytosis; J774A.1 macrophage IgG-bead phagocytosis, imaging; inhibition, % at 5 µM; AID 1029; 110,000 tested, 0.07% active;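 active = inhibition above the mean of the plate negative controls plus 5 SD, cut at about 13% in these data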;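 note: phagocytic index as fraction of beads internalized from green versus red external bead signal; plate controls were DMSO negative control for no effect and cytochalasin-D positive control for full effect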
* hit, by the source's call; . = no result given; + = active, no number. Hits are enriched below; roughly 0.69% of the tested compounds scored in any of these assays.

SMILES	MRP1 act	MRP reversal	Phagocyt inh
CCC(Sc1nc(C)cc(=O)[nH]1)C(=O)Nc1nc(-c2ccccc2)cs1 (centres undefined)	-0.8	3.3	-1.1
CCNc1sc(C(=O)c2cccs2)c(N)c1-c1nc2ccccc2s1	9.0*	36.1	-0.5
COc1cccc(C(=O)Oc2cc(-c3ccccc3)no2)c1	-1.0	-1.6	164.6*
O=C(CC(=O)N/N=C/c1ccccc1O)NCc1cccnc1	5.5*	.	-13.2
O=C(Nc1nccs1)C1CCCN1S(=O)(=O)c1ccc(F)cc1 (centres undefined)	-0.4	5.8	+
O=C(CSc1nnc(SCc2cccc3ccccc23)s1)N=Nc1c(O)[nH]c2ccccc12	-6.5	.	-14.2
O=C(Nc1nnc(C2CC2)s1)c1cc([N+](=O)[O-])ccc1N1CCCCC1	-3.1	.	-2.6
CC(OC1=CC(=O)CCC1)C(=O)c1ccccc1 (centres undefined)	-3.2	7.0	187.1*
CCc1nnc(NC(=O)CSc2nc3cccnc3n2C2CCCCC2)s1	4.8*	22.6	0.9
O=C(CC(Nc1ccc(F)cc1)C(=O)O)c1ccccc1 (centres undefined)	-0.6	10.1	-0.4
O=C(CSc1nc2ccccc2c(=O)[nH]1)c1cccs1	-0.9	-4.1	-1.0
COc1ccc(OC)c(/C=N/NC(=O)CNC(=O)c2ccc(S(=O)(=O)N3CCOCC3)cc2)c1	-0.4	.	3.1
Cc1ccc(NC(=S)N2CCOCC2)cc1	-1.1	.	1.1
CCOC(=O)C1=C(C)Nc2ncnn2C1c1ccc(N(C)C)cc1 (centres undefined)	-2.3	14.3	-0.8
CCCCOc1ccc(CSc2n[nH]c(C)n2)cc1	-0.4	7.7	-0.6
CCOC(=O)C1=C(C)Nc2ncnn2C1c1cccnc1 (centres undefined)	177.3*	-11.5	.
COCCN(C(=O)Cc1cccs1)c1nnc(-c2cccnc2)s1	-1.2	-1.2	-0.7
CS(=O)(=O)Oc1ccc(/C=N/NC(=O)c2ccncc2)cc1	-1.9	.	-4.1
Cc1cccc(N2C(=O)CC(N3CCN(c4ccccc4)CC3)C2=O)c1 (centres undefined)	-0.2	-7.2	0.4
CCc1nnc(NC(=O)C2CCCN2S(=O)(=O)c2ccc(C)cc2)s1 (centres undefined)	6.8*	-11.8	1.4
CC(C)(CNC(=O)/C=C/c1ccc(F)cc1)CNC(=O)/C=C/c1ccc(F)cc1	5.9*	.	3.7
O=C(CC(Nc1ccc(F)cc1)C(=O)OCC(=O)c1cccs1)c1ccccc1 (centres undefined)	5.2*	.	-3.2
N#CCSc1nc2ccc(N3CCCCC3)cc2c(=O)n1Cc1ccccc1	4.8*	-1.1	1.5
O=C(NCCc1ccccc1)C(=O)c1c(-c2ccccc2)cc2ccccn12	8.3*	.	-2.1
CCCOc1ccc(CSc2nc3ccccc3[nH]2)cc1	-3.1	.	.
SMILES	MRP1 act	MRP reversal	Phagocyt inh
CCN(CC)S(=O)(=O)c1cccc(NC(=O)c2ccc(-n3nc(C)cc3C)cc2)c1	0.7	.	-13.3
O=C(NC(=S)NCCOCc1ccc(Cl)cc1)c1cccnc1	-2.0	.	4.1
CCOC(=O)Cc1csc(/N=C/c2c(O)n(-c3ccccc3C(F)(F)F)c(=O)c3ccccc23)n1	-1.7	.	-8.9
CCN(CC)C(=O)/C(=C\c1cccc([N+](=O)[O-])c1)NC(=O)c1ccco1	-0.2	.	.
CC1C/C(=N/NC(=O)c2cccc(F)c2)c2ccc(O)cc2C1 (centres undefined)	-1.9	.	0.7
CCOC(=O)CCCCC(=O)c1[nH]c(=O)[nH]c1CSc1nc(-c2ccccc2)c(C#N)c(=O)[nH]1	6.4*	3.1	1.3
C=CCSc1nc(-c2ccccc2)c(C#N)c(=O)[nH]1	1.0	13.4	-1.9
COc1ccc(NC(=O)C2CCCN2S(=O)(=O)c2ccc(F)cc2)cc1 (centres undefined)	-0.3	7.9	-0.4
CCOC(=O)CCCCC(=O)c1[nH]c(=O)[nH]c1CSCCO	-0.7	7.2	-0.3
CCOC(=O)c1cnn(-c2cc(Oc3ccccc3)ncn2)c1N	-0.3	.	.
C/C(=N/NC(N)=S)c1ccccc1[N+](=O)[O-]	-1.7	.	.
O=C(CSc1nnc(NCc2ccccc2)s1)N1CCOCC1	-1.0	.	4.0
CC(C)CNC(=O)c1oc2ccccc2c1COc1ccccc1	-2.8	.	-3.2
O=C(CCN1C(=O)S/C(=C/c2ccc(Cl)cc2)C1=O)N1CCOCC1	-2.6	.	-7.6
COc1ccc(Nc2nnc(Cc3ccccc3)c(=O)[nH]2)c(OC)c1	-4.7	0.7	-0.5
COc1ccccc1CNC(=O)/C=C/c1ccc(S(=O)(=O)NCc2ccco2)cc1	-2.8	.	-2.9
CCCCCOc1ccc(CSc2ncn[nH]2)cc1	6.3*	17.8	.
Cc1ccccc1C(=O)NNC(=O)c1cc(N)cc([N+](=O)[O-])c1	0.0	.	3.6
O=C(Nc1cc(S(=O)(=O)N2CCOCC2)ccc1Cl)C(=O)c1c(-c2ccccc2)cc2ccccn12	-0.4	3.2	.
